From PubChem BioAssay
The list is not random: actives were taken first. Their share in the collection is about 7.5%.
FLuc modulator: inhibits or activates purified firefly luciferase, miR-21 counter-screen; purified FLuc, Km substrates, luminescence inhibition; Potency, µM (series often up to 57.5 µM), without a hit: at the top dose activity change, negative = inhibition, usual class: inhibitors; 360,000 compounds, 6.9% hits;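 note: plate controls were vehicle for no effect and reference inhibitor for full effect; nearly all actives have a fitted effect of over 55% in size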
Target sequence (P08659 whole entry, looked up): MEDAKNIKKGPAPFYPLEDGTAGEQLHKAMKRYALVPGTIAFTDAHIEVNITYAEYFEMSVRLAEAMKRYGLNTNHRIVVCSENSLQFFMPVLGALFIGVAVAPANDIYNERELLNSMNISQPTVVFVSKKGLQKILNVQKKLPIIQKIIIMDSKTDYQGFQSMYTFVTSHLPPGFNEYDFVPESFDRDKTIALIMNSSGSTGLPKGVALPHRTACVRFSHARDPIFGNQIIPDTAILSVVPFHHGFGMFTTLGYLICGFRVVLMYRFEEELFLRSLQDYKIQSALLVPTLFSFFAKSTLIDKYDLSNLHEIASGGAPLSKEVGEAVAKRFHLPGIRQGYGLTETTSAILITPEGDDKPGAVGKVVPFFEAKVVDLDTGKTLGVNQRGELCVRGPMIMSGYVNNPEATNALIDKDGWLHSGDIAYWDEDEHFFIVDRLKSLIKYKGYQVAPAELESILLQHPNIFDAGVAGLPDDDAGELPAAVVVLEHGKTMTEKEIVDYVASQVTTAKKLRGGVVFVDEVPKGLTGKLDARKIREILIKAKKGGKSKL
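Purified P. pyralis luciferase (10nM final) with 10uM D-luciferin and 10uM ATP (Km levels) in 50mM Tris acetate pH 7.5, 10mM Mg acetate, 0.01% Tween-20, 0.05% BSA; qHTS 6-point titration, ~60 µM downward; luminescence read.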
Rab9 promoter act: activates the Rab9 promoter | Huh7 Rab9 promoter-luciferase reporter, luminescence, 24 h | 320,000 compounds, 2.8% hits | Potency, µM (top dose mostly 9.22 µM), without a hit: top-dose activation, negative = inhibition, most hits filed as activators; note: % of control where 0% means no effect; nearly all actives have a fitted effect of over 60% in size
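Rab9 promoter-driven luciferase in stably transfected Huh7 cells; 1500 cells/well rested 2 h, exposed to compound in DMSO for 24 h at 37 °C, 5% CO2. Luminescence read 10 min after adding luciferase reagent at ambient temperature.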
NPC1 prom act: NPC1 promoter activation. Potency, µM (highest dose often 9.22 µM), inactives show top-dose activation, hits mostly activators. Huh7 NPC1 promoter luciferase reporter, 24 h. 320,000 compounds, 2.4% hits. AID 485313; note: % of control where 0% means no effect; nearly all actives have a fitted effect of over 60% in size
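Luciferase expression driven by the NPC1 promoter was measured in stably transfected Huh7 cells after a 24 h compound incubation, using a luciferase reagent and a luminescence read.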
Luc counter: blocks Kinase-Glo luciferase, a counter-screen artifact; Potency, µM (highest dose often 38.3 µM), for the others: at the top dose activity change, negative = inhibition, hits mostly inhibitors; 200,000 compounds, 0.28% hits; Kinase-Glo luciferase, ATP luminescence, 8 min; AID 1379; note: % is set by controls: 0 for no effect and ±100 for the full control effect; nearly all actives have a fitted effect of over 60% in size
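Light output from Kinase-Glo luciferase with luciferin and 10 uM ATP in 50 mM imidazole pH 7.2, KCl, MgCl2, Tween 20, BSA; compound pin-delivered, 8-min ambient incubation, then luminescence read.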
SMN2 splice up: increases expression of the SMN2 splice variant | AID 1458 | 210,000 compounds, 2.8% hits | Potency, µM (top dose mostly 46.1 µM), inactives show at the highest dose activity change, positive = activation, actives largely listed as activators | HEK293 SMN2-luciferase splicing reporter, luminescence, 30-36 h; note: % of control where 0% means no effect; nearly all actives have a fitted effect of over 55% in size
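qHTS luciferase splicing reporter: luminescence rises when SMN2 exon 7 is included in transfected HEK293 cells. Compound exposure lasted 30-36 h at 37C, with 4.5 mM final sodium butyrate as control, followed by a ONE-Glo read.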
ELG1 genotox: inducers of genotoxicity in HEK293T ELG1-luciferase cells; HEK293T ELG1-luciferase reporter, luminescence, 16 h; Potency, µM (titrated, usually from 46 µM), inactives show at the top dose activity change, positive = activation, hits mostly activators; 330,000 compounds, 1.3% hits; AID 504466; note: % of control where 0% means no effect; nearly all actives have a fitted effect of over 60% in size
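HEK293T cells expressing luciferase-tagged ELG1 were exposed to compound or DMSO vehicle for 16 hr at 37 °C and 5% CO2. Luciferase activity was then measured with ONE-Glo after 30 min at room temperature.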
* = called active by the depositor. Calls come from the whole dose curve; as a rule, active = well fitted curve in the direction sought with a large enough effect; inconclusive = small, poorly fitted or top-dose-only effect, or another doubt; inactive = no such curve, though single readings can be large; an effect the other way counts as inactive or inconclusive. Potency is the fitted concentration of half-maximal effect.

`Cc1cc(C(=O)Nc2cccc(C(=O)O)c2)c(C)o1` gave FLuc modulator 10.7µM*, Rab9 promoter act 3.98µM*, NPC1 prom act 3.55µM*, Luc counter -6.7%, SMN2 splice up inconclusive and ELG1 genotox inconclusive.
`O=C(N/N=C\c1ccc(F)cc1)c1csnn1` gave FLuc modulator 23.9µM*, Rab9 promoter act 22.4%, NPC1 prom act 24.1%, Luc counter -16.7%, SMN2 splice up 6.0% and ELG1 genotox inconclusive.
For CC(/C=C1\SC(=S)N(CCCC(=O)Nc2ccc(C(=O)O)c(O)c2)C1=O)=C\c1ccccc1 the results were FLuc modulator 10.7µM*, Rab9 promoter act inconclusive, NPC1 prom act 18.4%, Luc counter 0.1%, SMN2 splice up 35.5µM* and ELG1 genotox inconclusive.
Screening Cc1ccc2c(c1)N=C(c1ccc(Cl)cc1)CO2 returned FLuc modulator 1.69µM*, Rab9 promoter act 2.51µM*, NPC1 prom act 3.55µM*, Luc counter inconclusive, SMN2 splice up 22.4µM* and ELG1 genotox inconclusive.
Screening O=C(Nc1nnc(C2CCCCC2)s1)c1ccc(Br)s1 returned FLuc modulator inconclusive, Rab9 promoter act 1.78µM*, NPC1 prom act 0.501µM*, Luc counter 2.6%, SMN2 splice up 3.16µM* and ELG1 genotox inconclusive.
Cc1ccccc1-n1nc(C(=O)c2cccs2)cc(-c2nc3ccccc3[nH]2)c1=N was read as FLuc modulator 1.8%, Rab9 promoter act -3.8%, NPC1 prom act 0.3%, Luc counter 5.9%, SMN2 splice up -28.5% and ELG1 genotox -10.8%.
Screening COc1ccccc1C(=O)NC(=O)COC(=O)C1CCC1 returned FLuc modulator 8.49µM*, Rab9 promoter act 0.4%, NPC1 prom act -2.8% and ELG1 genotox -3.9%.
For O=C(CCCOc1ccccc1)N1CCc2ccccc2C1 the results were FLuc modulator 23.9µM*, Rab9 promoter act 23.3%, NPC1 prom act 29.2%, Luc counter 0.1%, SMN2 splice up 12.6µM* and ELG1 genotox 20.6µM*.
For COc1ccc(NC(=O)c2cccc(S(=O)(=O)NCc3ccccc3)c2)cc1S(N)(=O)=O the results were FLuc modulator 0.6%, Rab9 promoter act 0.9%, NPC1 prom act -1.1% and ELG1 genotox 1.4%.
Screening O=C(CSc1ccccc1)Nc1ccc2c(c1)OCCO2 returned FLuc modulator 2.39µM*, Rab9 promoter act 0.631µM*, NPC1 prom act 0.891µM* and ELG1 genotox 1.64µM*.
CC(C)(C)c1ccc(C(=O)NC2(C(F)(F)F)C(=O)Nc3c2c(=O)[nH]c(=O)n3-c2ccccc2)cc1 (stereo unspecified) was read as FLuc modulator inconclusive and SMN2 splice up 6.5%.
Screening Cc1nnc(N/N=C/c2ccc(-c3ccc(Br)cc3)o2)n1N returned FLuc modulator inconclusive, Rab9 promoter act 14.0%, NPC1 prom act -1.3%, Luc counter 1.4%, SMN2 splice up -22.5% and ELG1 genotox 3.5%.
COc1cc(C)nc(Nc2nc(C)c(C(C)=O)s2)n1 was read as FLuc modulator 1.6%, Rab9 promoter act -2.9%, NPC1 prom act -1.2% and ELG1 genotox 4.8%.
For CC(=O)Nc1ccc(C(=O)NCC(=O)OCc2c(F)cccc2Cl)cc1 the results were FLuc modulator 19µM*, Rab9 promoter act -4.3%, NPC1 prom act -0.9%, Luc counter 0.2%, SMN2 splice up inconclusive and ELG1 genotox 3.1%.
Screening COc1ccc(C(=O)Cn2c(=N)n(C)c3ccccc32)cc1 returned FLuc modulator 8.49µM*, Rab9 promoter act inconclusive, NPC1 prom act 26.3% and ELG1 genotox inconclusive.
For Cc1ccc2nc(NC(=O)/C=C/c3ccc4c(c3)OCO4)sc2c1 the results were FLuc modulator 3.3%, Rab9 promoter act 0.5%, NPC1 prom act 3.7%, Luc counter -2.1%, SMN2 splice up -58.7% and ELG1 genotox inconclusive.
Screening CCc1ccc(NC(=O)c2cnn(-c3ccccc3)c2-n2cccc2)cc1 returned FLuc modulator -10.3% and SMN2 splice up inconclusive.
Cn1c(=O)c2c(nc3n(-c4ccc(O)cc4)c(-c4ccc(Br)cc4)cn23)n(C)c1=O was read as FLuc modulator 1.8% and SMN2 splice up -8.0%.
Screening C/C(=N\NC(=O)c1ccn(C)n1)c1cccc(NC(=O)c2ccc(C)s2)c1 returned FLuc modulator 3.01µM*, Rab9 promoter act 29.6%, NPC1 prom act inconclusive, Luc counter -1.9%, SMN2 splice up inconclusive and ELG1 genotox 8.1%.
`Cc1cc(NC(=O)C(C)(C)Oc2ccc(Cl)cc2)cc(-c2nc3ncccc3o2)c1O` gave FLuc modulator 0.8% and SMN2 splice up 18.9%.
For Nc1nonc1-c1nc2ccccc2n1CC(=O)N/N=C/c1ccc(-c2cccc(C(=O)O)c2)o1 the results were FLuc modulator 26.9µM*, Rab9 promoter act -2.7%, NPC1 prom act 0.1%, Luc counter 0.7%, SMN2 splice up 13.6% and ELG1 genotox 5.3%.
Cc1ncsc1C(=O)Nc1nc2c(s1)CCCC2 was read as FLuc modulator 7.57µM*, Rab9 promoter act 1µM*, NPC1 prom act 2.51µM*, Luc counter 6.31µM*, SMN2 splice up 11.2µM* and ELG1 genotox inconclusive.
COc1ccccc1C(=O)NCc1ccc2c(c1)CCN2C(=O)c1cccc(C)c1 was read as FLuc modulator -6.6%.
O=C(Nc1ccc(C(=O)Oc2ccccc2)c(O)c1)c1ccccc1 was read as FLuc modulator inconclusive, Rab9 promoter act 28.2%, NPC1 prom act 11.5%, Luc counter -3.9%, SMN2 splice up -15.7% and ELG1 genotox 0.8%.
Screening CCc1ccc(OCCCC(=O)Nc2ccc(N3CCCCC3)cc2)cc1 returned FLuc modulator -0.7%, Rab9 promoter act -0.7%, NPC1 prom act -3.0%, Luc counter -1.5%, SMN2 splice up -21.8% and ELG1 genotox -1.4%.
For COc1ccc(Cl)cc1C(=O)Nc1cccnc1 the results were FLuc modulator -6.4%, Rab9 promoter act -0.3%, NPC1 prom act -0.1% and ELG1 genotox 0.9%.
For Cc1ccc2ncc(C(=O)NCc3ccccc3Cl)c(=O)n2c1 the results were FLuc modulator -6.8% and SMN2 splice up 0.2%.
Screening Cc1cc(C)cc(NC(=O)C2CCC(CNS(=O)(=O)c3ccc4c(c3)C(C)(C)C(=O)N4C)CC2)c1 (stereo unspecified) returned FLuc modulator -19.2%.
For O=C(Nc1ccc2c(c1)CCCN2C(=O)c1cccs1)c1ccc(F)c(F)c1 the results were FLuc modulator -13.8%.
Screening COc1ccc(Oc2cnc3ccccc3n2)cc1 returned FLuc modulator -10.4%, Rab9 promoter act 3.55µM*, NPC1 prom act inconclusive, Luc counter -0.2%, SMN2 splice up 19.2% and ELG1 genotox -2.9%.
